# FMDV inh – blocks foot and mouth disease virus; FMDV antiviral cell-based qHTS; AID 1159524; Potency, µM (top dose mostly 57.9 µM), without a hit: top-dose activity change, negative = inhibition, actives largely listed as inhibitors; 1.2% of 410,000 active; calls by dose curve; tested in HEK293T cells; further: read-out not given here; potency means the concentration at half of the fitted maximal effect; nearly all actives have a fitted effect of over 45% in size
# Lassa entry inh – blocks Lassa virus binding to or entry into cells; Lassa virus pseudotype entry inhibition, cell reporter; Potency, µM (series often up to 37.9 µM), for the others: at the top dose activity change, negative = inhibition, hits mostly inhibitors; 1.2% of 300,000 active; AID 540256; calls by dose curve; tested in HEK293 cells; further: potency means the concentration at half of the fitted maximal effect; nearly all actives have a fitted effect of over 50% in size
# FBPA Giardia inh – blocks Giardia fructose-bisphosphate aldolase activity; A8B2U2; purified Giardia FBPA; Potency, µM (series often up to 59.6 µM), without a hit: top-dose activity, negative = inhibition, hits mostly inhibitors; 0.71% of 290,000 active; AID 2451; further: potency means the concentration at half of the fitted maximal effect; nearly all actives have a fitted effect of over 55% in size
# Target sequence (A8B2U2 whole entry, looked up): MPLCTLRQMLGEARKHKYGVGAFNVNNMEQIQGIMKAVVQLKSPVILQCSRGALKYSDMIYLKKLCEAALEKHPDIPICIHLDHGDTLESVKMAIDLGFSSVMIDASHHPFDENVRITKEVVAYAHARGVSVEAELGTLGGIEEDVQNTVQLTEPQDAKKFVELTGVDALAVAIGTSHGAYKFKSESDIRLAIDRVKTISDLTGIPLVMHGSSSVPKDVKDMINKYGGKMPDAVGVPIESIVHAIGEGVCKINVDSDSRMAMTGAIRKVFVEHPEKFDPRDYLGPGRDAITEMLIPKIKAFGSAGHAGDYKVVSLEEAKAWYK
#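 40 nM FBPA preincubated 10 min at RT with compound (up to 57.5 uM final), then substrate plus GAPDH/TPI/NAD/arsenate coupling and diaphorase/resazurin added. Fluorescence read after 20 min at RT, 525/598 nm.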
# HCV inh – blocks hepatitis C virus. Huh7.5.1 HCVcc-Cre infection, luciferase reporter, 44 h. AID 651820. 3.4% of 340,000 active. Potency, µM (highest dose often 41.8 µM), without a hit: top-dose activity change, negative = inhibition, most hits filed as inhibitors; further: potency means the concentration at half of the fitted maximal effect
#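 Infectious HCVcc-Cre (~0.5 moi) was added to cells just after compound, with cells seeded 4 h earlier at 1,000 per well. Luciferase activity after 44 h culture reported infection; substrate was incubated 15 min at room temperature before reading.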
# MARV entry inh – blocks Marburg virus binding to or entry into cells; Marburg virus pseudotyped entry inhibition, cell reporter; Potency, µM (titrated, usually from 37.8 µM), for the others: at the highest dose activity change, negative = inhibition, actives largely listed as inhibitors; 1.8% of 300,000 active; AID 540276; calls by dose curve; tested in HEK293 cells; further: potency means the concentration at half of the fitted maximal effect
# HCMV antiviral – blocks human cytomegalovirus replication; AID 1259415; 4.5% of 410,000 active; activity change, negative = inhibition, % at 57.5 µM; HFF cells, HCMV-luciferase reporter, 72 h; hits give low values; in the data active means activity change below about -60%; inconclusive means no clear call, values can overlap the other calls; inactive means above about -39%
#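 HFF cells seeded 16 h at 37C, treated with compounds, infected with luciferase-reporter HCMV at MOI 1 PFU/cell; luciferase read at 72 h post infection, normalized to buffer-only and Salinomycin controls.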
# Starred values were filed as active, the others as inactive; ? = inconclusive; . = no result shown; + = active, no number; ! = a repeat was not active; [ ] = dose if it differs, or a comment. This is a sample that favours compounds with a hit; in the whole collection about 8.3% have one here. Unless noted, the call rests on the fitted dose curve; in most records, active means well fitted curve in the direction sought with a large enough effect; inconclusive means small, poorly fitted or top-dose-only effect, or another doubt; inactive means no such curve, though single readings can be large; an effect the other way counts as inactive or inconclusive. On the % scale 0 is the no-effect control and ±100 the full control effect.
SMILES,FMDV inh,Lassa entry inh,FBPA Giardia inh,HCV inh,MARV entry inh,HCMV antiviral
C[C@@]12C=Cc3occc3C1CC[C@@]13C[C@@H](CCC12)[C@@](O)(CO)C3 (stereo partly drawn),.,.,-8%,.,.,.
CSc1ccc2c(c1)C(N1CCN(C)CC1)Cc1ccccc1S2 (stereo not drawn),?,18µM*,-7%,?,6.3µM*,-75*!
Nc1nc(N)c2c(ccc3nccc32)[nH]1,20%,.,-27%,?,.,-96*
CCOc1ccccc1-c1ccc(C(=O)NCc2ccccc2)o1,29%,7.3µM*,1%,14µM*,7%,-2
CC1CCN(c2nc(/C=C/c3ccccc3)nc3ccccc23)CC1,1%,?,4%,?,?,24
COc1ccc(Nc2nc3c(S(=O)(=O)c4ccccc4)nnn3c3ccc(Cl)cc23)c(OC)c1,?,.,.,.,16%[46.1 µM],1
CC(=Nc1ccccc1)C1=C(O)C(Cc2cccc(F)c2)NC1=O (stereo not drawn),0%,.,.,.,.,-72*
Cc1ccccc1C1CC(=O)Oc2cc(C)c(Cl)c(C)c21 (stereo not drawn),.,.,6%[89.2 µM],.,.,.
Cc1ccc(Cl)cc1N1CCN(C(=O)c2noc(C)c2[N+](=O)[O-])CC1,4%,.,.,10µM*,.,-105*
O=C(NCc1nnc2n1CCN(Cc1cc3c(cc1Cl)OCO3)CC2)C1CCOC1 (stereo not drawn),-2%,.,.,.,.,.
O=C(Nc1ccc(Cl)c([N+](=O)[O-])c1)c1ccc(NCCCN2CCOCC2)c([N+](=O)[O-])c1,8%,-2%,11%,2.2µM*,6.5µM*,-20
COc1ccc(NC(=O)CC2SC(N3CCCC3)=NC2=O)cc1Cl (stereo not drawn),-11%,.,.,-3%,.,10
CCOC(=O)C1=C(C)Nc2ccccc2N=C1NC(=O)C(c1ccccc1)c1ccccc1,-21%,-24%,3%,-24%,?,-39
COc1ccc(C(=O)N(C)Cc2ccccc2F)cc1S(=O)(=O)N1CCCC1,54%,.,.,6%,.,-29
C#CCCCO/N=C1/C[C@@H](O)[C@@H](O)[C@@H]2[C@@H]3C(=O)N(C[C@@H]4CCCO4)C(=O)[C@H]3CC[C@H]12,.,.,-1%[12.9 µM],.,4%[14.2 µM],.
O=C1c2ccccc2C(=O)c2c1oc(C(F)(F)F)c2C(=O)c1ccccc1,-21%,?,3%,22µM*,?,-98*
CC1=CC(C)(C)NC(=S)N1c1cccc2ccccc12,-20%,-1%,-5%,26%,-13%,-100*
CC(=O)NC(C)c1cc(F)c2cccnc2c1O (stereo not drawn),-18%,.,.,.,.,-9
COc1ccc2c(c1)c(CCN)c(C)n2Cc1ccccc1,-10%,?,-1%,?,?,-14
O=C(Nc1ccc(N2CCCCC2)c(Cl)c1)c1ccc2c(c1)OCCO2,4%,-24%,?,10µM*,-25%[46.1 µM],-77*
Cc1cc(C(=O)COC(=O)C2=COCCO2)c(C)n1-c1ccccc1,?,2.2µM*,.,?,5.6µM*,?
COc1ccc(-n2nnnc2C(c2ccccc2)N2CCC(n3c(=O)[nH]c4ccccc43)CC2)cc1 (stereo not drawn),0%,.,.,.,.,-18
COc1ccc(-c2ncnc(C(F)(F)F)c2-c2csc(C)n2)c(O)c1,-23%,.,-5%,-4%,.,?
CC1(C)N=C(N)N=C(N)N1c1ccc(OCC(=O)N2CCOCC2)c(Cl)c1,0%,.,.,.,.,-101*
CCn1cc(C(=O)OCC(=O)Nc2cc(OC)cc(OC)c2)c(=O)c2ccc(C)nc21,-13%,?,.,.,3%[46.1 µM],-37
SMILES,FMDV inh,Lassa entry inh,FBPA Giardia inh,HCV inh,MARV entry inh,HCMV antiviral
COc1ccccc1C(=O)NC1(C(F)(F)F)C(=O)NC(C)=C1C#N (stereo not drawn),6%,2%[46.1 µM],.,.,-11%[46.1 µM],-7
CN(c1ccccc1)c1nc(N)c([N+](=O)[O-])c(Nc2ccccc2)n1,-18%,.,2%,5.6µM*,.,-11
COc1ccc2c(c1-c1c3c(cc(Br)c1OC)CCCC3)CCCC2,.,.,0%,.,.,.
Fc1ccc(C(CCCn2nnc(-c3cccnc3)n2)c2ccc(F)cc2)cc1,?,-8%,0%,?,?,-76*
O=S(=O)(Nc1cccc(-c2ccc(N3CCCCC3)nn2)c1)c1ccc(Cl)s1,-12%,?,.,.,.,84
CCOC(=O)[C@]12Cc3cc(OC)ccc3[C@H]1N(C1CCCCC1)C(=O)c1ccccc12,8.9µM*,.,.,.,.,-101*
Cc1cccc(-c2noc(-c3ccc(N4CCCC4)c([N+](=O)[O-])c3)n2)c1,?,-6%[46.1 µM],.,.,?,-74*
Cc1ccc2[nH]c(C)c([N+](=O)[O-])c2c1,.,.,.,.,.,-30
NC(=S)N/N=C/c1ccccc1OC(=O)/C=C/c1ccccc1,-20%,.,.,15%,.,-110*
NS(=O)(=O)c1ccc(CCNC(=O)CN2CCN(c3cccc(Cl)c3)CC2)cc1,?,-18%,0%,?,?,-89*
COc1ccc(OC2C(O)COC2/C=C/C#Cc2ccc(F)cc2F)cc1 (stereo not drawn),.,.,-1%[12.9 µM],.,.,.
Cc1ccc(OCC(O)CNC2CCCC2)c(C)c1 (stereo not drawn),1%,.,-27%,-27%,.,89
O=C(Cn1c(SCC(=O)Nc2ccc(F)cc2)nc2ccccc21)NCc1ccc(F)cc1,-18%,?,.,.,.,-34
O=C(c1cccs1)c1no[n+]([O-])c1C(=O)c1cccs1,16µM*,-5%,4µM*,10µM*,-14%,.
CCCCOc1ccc(C(=O)N2CCC(C)CC2)cc1,40%,?,3%,7%,30%,-28
C[C@H](NC(=O)c1ccco1)C(=O)Nc1nc(-c2ccccn2)cs1,-18%,-12%[46.1 µM],.,-13%,-7%,-25
COc1ccc(OC)c(Nc2ccc(Nc3cc(OC)ccc3OC)nn2)c1,?,-15%,-12%,?,?,-86*
COc1cccc(OC)c1C(=O)Oc1ccc2c(c1)O/C(=C\c1ccncc1)C2=O,?,5%,-2%,7%,7.1µM*,-75*
COC(=O)c1cc(CNC(=O)c2ccc3ncccc3c2)cc(NC(=O)c2ccccc2Cl)c1,3%,.,.,.,.,.
COc1ccc(-c2nc(-c3ccccc3)oc2NC(C)C)cc1,.,.,0%,.,.,.
CC(=O)c1sc2nc(-c3cccs3)cc(C(F)(F)F)c2c1N,-7%,2%,-2%,?,0%,12
CCCCOc1ccc(C(=O)NCC(=O)NCC(c2cccs2)N2CCOCC2)cc1 (stereo not drawn),1%,.,.,-2%,.,+
Cc1cc(C)cc(CC(Cc2nc3ccccc3[nH]2)c2nc3ccccc3[nH]2)c1 (stereo not drawn),?,?,-12%,5µM*,?,-101*
CC(C)CN(CC(C)C)C(=O)c1cc(S(=O)(=O)N2CCCCC2)c[nH]1,-14%,.,.,2%,.,?
CCOc1ccc(/C=N/NC(=O)c2ccccc2C)cc1CN1CC2CC(C1)c1cccc(=O)n1C2 (stereo not drawn),-23%,.,.,?,7%,9
CC(NCCC(c1ccccc1)c1ccccc1)c1ccccc1 (stereo not drawn),13%,23µM*,-9%,?,?,-40
